From PubChem BioAssay AID1851 (National Center for Advancing Translational Sciences (NCATS), 2009)
Several values for one entry are separate records, joined by “and”; a condition that tells them apart may be missing. Equal entries are not always repeated. The whole screen tested about 16,000 compounds, of which about 5,700 (36%) were called active. Another 24% or so got no clear call; they are omitted. Some of the results follow. Values without a mark were called inactive. The call rests on the fitted dose curve; in most records, active means well fitted curve in the direction sought with a large enough effect; inconclusive means small, poorly fitted or top-dose-only effect, or effect the other way; inactive means no such curve, though single readings can be large or run the other way. Square brackets hold non-standard residues; d marks the D form. Peptide text beside a SMILES is read from it.

What follows are compounds tested against Cytochrome P450 1A2 (Homo sapiens) (UniProt P05177) (assay: Cytochrome panel assay with activity outcomes). Conditions: recombinant CYP, pro-luciferin dealkylation, luminescence, p450-cyp1a2; series mostly up to 57.1 µM; activity, negative = inhibition: at the top concentration.
Chain of Cytochrome P450 1A2 (Homo sapiens) (P05177 whole entry, looked up): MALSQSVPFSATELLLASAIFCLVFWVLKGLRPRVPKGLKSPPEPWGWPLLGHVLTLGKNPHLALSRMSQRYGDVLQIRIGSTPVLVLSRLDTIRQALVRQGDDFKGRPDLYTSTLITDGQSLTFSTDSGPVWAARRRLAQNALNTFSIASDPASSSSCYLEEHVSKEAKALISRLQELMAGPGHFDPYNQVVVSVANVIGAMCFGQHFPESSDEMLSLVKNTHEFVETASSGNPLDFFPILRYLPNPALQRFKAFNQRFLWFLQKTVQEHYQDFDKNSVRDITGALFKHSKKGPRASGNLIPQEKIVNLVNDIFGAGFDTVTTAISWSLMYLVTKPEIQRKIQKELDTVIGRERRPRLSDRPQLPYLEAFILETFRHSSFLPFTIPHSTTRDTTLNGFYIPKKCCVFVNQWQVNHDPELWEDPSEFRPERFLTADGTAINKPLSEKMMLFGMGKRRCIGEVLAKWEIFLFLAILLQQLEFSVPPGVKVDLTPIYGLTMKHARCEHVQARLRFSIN
On the % scale 0 is the no-effect control and ±100 the full control effect.

Row | SMILES | AC50 | activity, negative = inhibition
1 | COc1nc(N)nc2c1ncn2[C@@H]1C[C@H](O)[C@@H](CO)O1 |  | -7.83% [at 11.4 µM]
2 | CS(=O)(=O)N1CCC[C@@]2(CCN(c3ncccn3)C2)C1 |  | -2.13%
3 | COc1cccc(/C=N/n2c(=S)n(C)c3cc(C)c(C)cc32)c1OC | 2.24 µM (active) | 
4 | O=C(c1cc(C(F)(F)F)cc(C(F)(F)F)c1)N1CCC[C@@]2(CCN(Cc3ccccc3)C2)C1 | 25.1 µM (active) | 
5 | CCC[C@H]1C(=O)N2C(N(C)C)=Nc3ccc(C)cc3N2C1=O | 1.58 µM (active) | 
6 | CCCc1cc(=O)[nH]c(=S)[nH]1 |  | -12% [at 25.6 µM]
7 | Nc1ccc(S(=O)(=O)NCc2nccs2)cc1 |  | -10.5% [at 2.29 µM]
8 | COc1ccc(C(C)=O)c(OC(=O)c2ccco2)c1 | 2 µM (active) | 
9 | O=c1[nH]c(=O)n([C@@H]2C[C@H](O)[C@H](CO)O2)cc1C(F)(F)F |  | -3.57% [at 25.6 µM]
10 | O=C(NCc1cccnc1)c1sc2cc(Cl)ccc2c1Cl | 1 µM (active) | 
11 | c1cncc(CNc2nc(-c3ccoc3)nc3ccccc23)c1 | 0.398 µM (active) | 
12 | COc1ccc(S(=O)(=O)N2CCC[C@H]2C(=O)NC2=NCCS2)cc1 |  | -24.4%
13 | COc1ccccc1CNc1cc(-c2ccccc2C)ncn1 | 5.01 µM (active) | 
14 | CC(C)NC1(C(N)=O)CCN(Cc2ccccc2)CC1 |  | 7.61% [at 2.29 µM]
15 | Cc1ccnc(NS(=O)(=O)c2ccc(N=[N+]=[N-])cc2)n1 |  | -6.01% [at 11.4 µM]
16 | C=CCn1c(SCC(=O)N2CCc3ccccc3C2)nc2ccccc2c1=O | 8.91 µM (active) | 
17 | COc1ccc(-c2nc(-c3ccccc3)c(-c3cc([N+](=O)[O-])ccc3C)[nH]2)cc1O | 14.1 µM (active) | 
18 | COc1ccc(C[N+](C)(C)N)cc1OC |  | -11.5% [at 11.4 µM]
19 | Cc1ccccc1NS(=O)(=O)c1ccc2[nH]cc(C(=O)N(C)Cc3ccco3)c(=O)c2c1 | 15.8 µM (active) | 
20 | CC(C)CN1CC[C@@]2(CCCN(C(=O)c3cnccn3)C2)C1 |  | -15.1%
21 | COc1ccc(NC(=O)COC(=O)Cn2c(C)nc3ccccc32)cc1OC |  | -13.5%
22 | CCN(CCO)Cc1csc2cccc(Br)c12 | 11.2 µM (active) | 
23 | COc1cc(CN2CCN(C(=O)CC(C)C)CC2)cc(OC)c1OC |  | -13.1%

Row | SMILES | AC50 | activity, negative = inhibition
24 | Cc1cnc(CNc2ccnc(-c3ccccc3Cl)n2)cn1 | 12.6 µM (active) | 
25 | COc1ccc(S(=O)(=O)n2ccc(-c3cnc(-c4ccccc4)s3)n2)cc1 | 1.12 µM (active) | 
26 | N#CC1=C(N)OC2=C(CC/C2=C\c2ccccc2)C1c1ccccc1 (centres undefined) | 2.51 µM (active) | 
27 | COc1ccc2c(c1)CCCC21NC(=O)N(CC(N)=O)C1=O (centres undefined) |  | -4.43%
28 | CO[C@@H]1COC(=O)CCC[C@@H](C)[C@H](OC)COC(=O)CCC[C@H]1C |  | 5.33% [at 11.4 µM]
29 | CN1CCN(C(=O)C(C(=O)c2ccc(F)cc2)n2ccccc2=O)CC1 (centres undefined) |  | -0.425%
30 | O=C(Cc1ccc(Cl)cc1)Nc1cccc(-c2nnc(-c3ccco3)o2)c1 |  | -2.23%
31 | c1ccc2c(NC3CCNCC3)nc(-c3ccoc3)nc2c1 | 15.8 µM (active) | 
32 | O=C(/C=C/c1ccccc1)NNC(=O)c1cccnc1 |  | -8.85%
33 | Cn1c(=O)c2c(nc(C(=N)SCC(=O)O)n2C)n(C)c1=O | 1.26 µM (active) | 
34 | CNc1ccnc(-c2c(C)noc2C)n1 | 1.26 µM (active) | 
35 | COc1cccc(-c2csc(N3CCN(C(=S)Nc4ccccc4)CC3)n2)c1 | 3.16 µM (active) | 
36 | CCCCOc1ccc(C(=O)NCc2ccco2)cc1 | 1.26 µM (active) | 
37 | O=C1CC(c2ccc(F)cc2)Cc2nc(NCC3CCCO3)ncc21 (centres undefined) | 22.4 µM (active) | 
38 | Cn1c(C[C@@H](O)c2nc3ccccc3n2C)nc2ccccc21 |  | -2.56% [at 2.29 µM]
39 | CN(C)c1ccc(N=Nc2cccc3ccoc23)cc1 | 0.251 µM (active) | 
40 | O=C1[C@H]2CCn3c(=O)n(-c4ccccc4)c(=O)n3[C@H]2[C@H](O)[C@H]2O[C@@H]12 |  | -2.61% [at 11.4 µM]
41 | COc1cccc(-c2cncnc2NCc2ccccc2)c1 | 5.01 µM (active) | 
42 | O=C(CSc1ccc(Cl)cc1)Nc1cccc(NC(=O)c2ccco2)c1 | 2 µM (active) | 
43 | COc1cccc(OC)c1OCCNC[C@@H]1COc2ccccc2O1 | 12.6 µM (active) and 25.1 µM (active) | 
44 | Cc1cnc(CNc2ncncc2-c2ccccc2CN(C)C)cn1 | 12.6 µM (active) | 
45 | CCn1ccc(C(=O)Oc2ccc(Cl)cc2)n1 | 14.1 µM (active) | 
46 | O=S(=O)(O)c1cc(O)c2c(N=Cc3ccccc3O)cc(S(=O)(=O)O)cc2c1 |  | -23.7% [at 2.29 µM]

Row | SMILES | AC50 | activity, negative = inhibition
47 | COc1ccc(COC(=O)N/N=C2/C[C@@H](O)[C@@H](O)[C@@H]3[C@@H]4C(=O)N([C@@H](C)c5ccccc5)C(=O)[C@H]4CC[C@H]23)cc1 |  | -2.7% [at 11.4 µM]
48 | O=c1cc(CSc2nnc(-c3cccnc3)n2-c2ccccc2F)nc2sccn12 |  | -0.0564%
49 | COc1cccc(C2=CC(c3ccccc3)n3nnnc3N2)c1 (centres undefined) | 1.12 µM (active) | 
50 | COc1ccc(C2CC(C(F)(F)F)n3nc(C(=O)N(C)Cc4cn(C)nc4C)c(Cl)c3N2)cc1 (centres undefined) |  | -44.6%
51 | O=S(=O)(O)[C@@H](c1ccccc1)[C@@H](O)c1ccccc1 |  | -13.9% [at 2.29 µM]
52 | C[C@@H]1CCN=C(N)S1 |  | 2.78%
53 | Cn1sc(NC(=O)c2ccccc2Cl)nc1=O |  | -20.9%
54 | Cc1cccc2cc(=O)[nH]c(C)c12 | 14.1 µM (active) | 
55 | COC(=O)N1CCC2(CC1)CCN(c1ncccn1)CC2 |  | 6.95%
56 | CS(=O)(=O)Nc1cccc(-c2cc(NCc3ccccc3)ncn2)c1 | 12.6 µM (active) | 
57 | Cc1ccc(S(=O)(=O)N(Cc2ccccc2)c2ccccc2C(=O)NCc2ccco2)cc1 |  | -9.89%
58 | O=C(O)CSc1ccn(Cc2ccccc2)c1 |  | -14.3% [at 11.4 µM]
59 | O=C(CCn1nc(-c2ccc(Cl)cc2)c2ccccc2c1=O)NCCN1CCOCC1 |  | -17.2%
60 | CN(C)c1ccc(-c2cncnc2NCCc2cnc[nH]2)cc1 | 1.26 µM (active) | 
61 | CCN1C(=O)C(O)(C2COC(C)(C)CC2=O)c2ccccc21 (centres undefined) |  | -22.9%
62 | CC(=O)N1CCN(c2ccc(NC(=O)c3ccc(C)cc3)cc2)CC1 |  | 0.154%
63 | C/C(=N/NC1=NCCN1)c1cn(C2=NCCN2)nc1C |  | -13.9% [at 2.29 µM]
64 | c1ccc2sc(N3CCN(Cc4ccc5c(c4)OCO5)CC3)nc2c1 | 1 µM (active) | 
65 | COc1ccccc1CN1CC[C@@]2(CCCN(C(C)=O)C2)C1 |  | 2.29%
66 | O=C(Nc1ccc(N=Nc2ccccc2)cc1)c1ccc(Cl)cc1Cl |  | 11.4%
67 | O=C(Cc1ccccc1)Nc1nc(=O)c2ccccc2s1 | 2.24 µM (active) | 
68 | Nc1ncnc2c1ncn2[C@H]1O[C@@H](C(=O)O)[C@@H](O)[C@H]1O |  | -10.9% [at 11.4 µM]
69 | O=C(CSc1nnc(-c2ccccc2)n1-c1ccccc1)c1cccs1 | 14.1 µM (active) | 

Row | SMILES | AC50 | activity, negative = inhibition
70 | CCCCOc1ccc(/C=C/C(=O)NCCc2nc3ccccc3[nH]2)cc1 |  | -24.1%
71 | Cc1cc(=O)[nH]c(-n2[nH]c(C)cc2=O)n1 |  | -3.59%
72 | COc1ccc(NC(=O)c2cc(-c3cccnc3)nc3ccc(C)cc23)cc1OC |  | -24.8%
73 | CCCCCCCCC(=O)N/N=C/c1ccccn1 | 4.47 µM (active) | 
74 | COCOc1cc(OC)ccc1C(=O)/C=C\c1ccc2c(c1)OCO2 |  | -3.69% [at 11.4 µM]
75 | c1ccc(NN(Cc2cnccn2)c2ccccc2)cc1 | 2 µM (active) | 
76 | C=CCn1c(COc2ccccc2)nnc1SCC(=O)N/N=C/c1ccc(C)cc1 | 3.55 µM (active) | 
77 | N#Cc1cccc(-c2cncnc2NCc2cccs2)c1 | 1.58 µM (active) | 
78 | CC(=O)N1CCC2(CCN(Cc3nccs3)CC2)CC1 |  | -13.5%
79 | C[C@@]12CCC(=O)C=C1CC[C@@H]1[C@@H]2[C@H](O)C[C@]2(C)[C@@H]1CC[C@]2(O)C(=O)CO |  | -6.61% [at 25.6 µM]
80 | S=C(Nc1ccccc1)Nc1nccs1 | 0.794 µM (active) | 
81 | O=C1[C@@H]2[C@@H](C(=O)N1c1ccc(OCc3ccccc3)cc1)[C@@H]1c3ccccc3[C@@H]2[n+]2ccccc21 |  | -19.6% [at 11.4 µM]
82 | CN(C)c1nc(NCc2ccccc2)nc(N/N=C/c2ccc(Cl)cc2Cl)n1 |  | -11.9%
83 | CCCC[C@@H]1C[C@H]1C(NC(=O)c1cccs1)c1ccccc1C(F)(F)F (some centres undefined) | 6.31 µM (active) | 
84 | N[C@H](CO)C(=O)NCC(=O)O (H-[dS]-Gly-OH) |  | 3.56% [at 2.29 µM]
85 | CCCCOc1ccc(CN2CCC(O)CC2)cc1 |  | 10.8%
86 | C[C@@H](CNC(N)=O)NC(N)=O |  | -12.2% [at 11.4 µM]
87 | Cc1cc(OC(=O)c2ccccc2Cl)cc(=O)n1C | 3.55 µM (active) | 
88 | CC(C)CC(=O)N1CCN(Cc2cccc(F)c2)CC1 |  | -7.54%
89 | Cc1oc(-c2ccccc2)cc1C(=O)Nc1ccc(N(C)C)cc1 | 1.41 µM (active) | 
